The record followed here is PubChem BioAssay AID1347418 (Sanford-Burnham Center for Chemical Genomics, 2020).

In all, about 1,300 compounds went through this assay and about 750 (58%) were called active. The list shows a part of the results.

The target of this assay is Sulfhydryl oxidase 1 (Homo sapiens) (UniProt O00391). As to the kind of experiment: inhibition of human sulfhydryl oxidase QSOX1 – biochemical, ROS-Glo H2O2 luminescence, HTS, primary screen (AID 1347418). As to conditions: recombinant QSOX1, ROS-Glo H2O2 luminescence; at 12.5 µM; stronger effect = higher value; active = any value above zero.
Sequence of Sulfhydryl oxidase 1 (Homo sapiens) (O00391 whole entry, looked up): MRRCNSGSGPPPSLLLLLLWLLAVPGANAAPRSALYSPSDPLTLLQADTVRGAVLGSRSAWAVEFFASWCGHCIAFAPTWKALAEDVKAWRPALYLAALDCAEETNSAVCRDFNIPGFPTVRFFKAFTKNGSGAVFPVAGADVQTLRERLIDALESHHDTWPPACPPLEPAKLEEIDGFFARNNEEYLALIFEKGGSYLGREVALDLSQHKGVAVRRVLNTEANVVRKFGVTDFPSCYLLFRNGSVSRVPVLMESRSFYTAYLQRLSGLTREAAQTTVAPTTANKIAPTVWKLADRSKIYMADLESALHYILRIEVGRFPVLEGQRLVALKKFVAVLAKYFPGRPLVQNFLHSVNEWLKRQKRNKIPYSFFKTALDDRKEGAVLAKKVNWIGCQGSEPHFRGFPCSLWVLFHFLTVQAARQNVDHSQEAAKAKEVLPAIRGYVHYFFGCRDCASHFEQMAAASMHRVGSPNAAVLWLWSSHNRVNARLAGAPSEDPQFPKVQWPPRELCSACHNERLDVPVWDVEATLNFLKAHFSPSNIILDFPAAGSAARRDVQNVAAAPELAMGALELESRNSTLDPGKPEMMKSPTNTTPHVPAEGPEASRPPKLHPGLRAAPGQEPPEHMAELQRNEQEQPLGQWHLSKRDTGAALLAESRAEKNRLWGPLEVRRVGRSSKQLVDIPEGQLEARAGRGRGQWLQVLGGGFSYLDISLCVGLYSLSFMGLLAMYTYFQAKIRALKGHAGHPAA
On to `O=C1c2c(O)cc(O)cc2OC(c2ccc(O)c(O)c2)C1O` (configuration not stated), for which the inhibition was 9.8% (active).
With `COc1cc([C@@H]2c3cc4c(cc3[C@@H](O[C@@H]3O[C@@H]5CO[C@@H](C)O[C@H]5[C@H](O)[C@H]3O)[C@H]3COC(=O)[C@H]23)OCO4)cc(OC)c1O`, the inhibition was 0% (inactive).
As for `COc1cccc(-c2cc(=O)c3ccccc3o2)c1N`, the inhibition is 0.9% (active).
As to `COc1ccccc1N1CCN(CCN(C(=O)c2ccc(F)cc2)c2ccccn2)CC1`, the inhibition was 7.1% (active).
For the molecule `NC1CCN(c2cccc(Cl)n2)CC1`, the inhibition is -5.8% (inactive).
Consider `COc1cc2c(cc1OC)-c1cc(=Nc3c(C)cc(C)cc3C)n(C)c(=O)n1CC2`, for which the inhibition is -1.4% (inactive).
In the case of `CNc1ncnc2c1ncn2[C@@H]1O[C@H](CO)[C@H](O)C1O` (some centres not stated), the inhibition was -6.8% (inactive).
As for `CCCCCCCCCCCCCCCCCCNC(=O)OCC(COP(=O)([O-])OCC[n+]1ccsc1)OC` (configuration not stated), the inhibition is -4.6% (inactive).
Turning to `O=C1N(c2ccccc2)c2ccccc2C1(Cc1ccncc1)Cc1ccncc1`, the inhibition was -3.5% (inactive).
Consider `CC(N)(Cc1ccc(O)c(O)c1)C(=O)O` (configuration not stated), for which the inhibition was 2.4% (active).
`O=C1Cc2cc(CCN3CCN(c4nsc5ccccc45)CC3)c(Cl)cc2N1`: the inhibition was 8.8% (active).
Take `COc1cc(/C=C(\C#N)C(=O)c2ccc(O)c(O)c2)cc(I)c1O`: the inhibition was 27.3% (active).
Regarding `O=C(N[C@@H](Cc1ccccc1)C(=O)CCl)OCc1ccccc1`, the inhibition was -6.4% (inactive).
Take `O=C(O)[C@@H]1C[C@H](C(=O)O)N1`: the inhibition was -6.9% (inactive).
Consider `Nc1ncnc2c1nc(Br)n2C1OC2COP(=O)(O)O[C@@H]2C1O` (some centres not stated), for which the inhibition was -1.8% (inactive).
For `CC(C)C[C@H](NC(=O)C1OC1C(=O)O)C(=O)NCCCCN=C(N)N` (some centres not stated) the value was 10.1% (active).
For the molecule `CC(Cc1ccc(O)c(O)c1)C(C)Cc1ccc(O)c(O)c1` (configuration not stated), the inhibition was 45.8% (active).
For `COc1cc(N)c(Cl)cc1C(=O)OCCN1CCCCC1` the value was 0.5% (active); for `COc1cc(/C=C(\C#N)C(=O)Nc2nnc(C(F)(F)F)s2)ccc1OCc1ccc(C(F)(F)F)cc1C(F)(F)F`, 0.8% (active); for `COC(=O)C1=C(C)NC(C)=C([N+](=O)[O-])C1c1ccccc1C(F)(F)F` (configuration not stated), -3.4% (inactive).
For `CC(C)NNC(=O)c1ccncc1` the value was 1.1% (active); for `CC(C)OC(=O)C(C)(C)Oc1ccc(C(=O)c2ccc(Cl)cc2)cc1`, -0.6% (inactive); for `N=C(N)c1ccc(OCCCCCOc2ccc(C(=N)N)cc2)cc1`, 1.1% (active).
On to `NC(=O)c1cn(Cc2c(F)cccc2F)nn1`, for which the inhibition was 1.3% (active).
Take `OC1(c2ccc(Cl)cc2)CCN(Cc2c[nH]c3ccccc23)CC1`: the inhibition is -1.5% (inactive).
Under `C[C@](Cc1ccc(O)c(O)c1)(NN)C(=O)O` stands 10.8% (active).
As to `Cc1ccc2nc(CN(CCN(Cc3nc4ccc(C)cc4[nH]3)Cc3nc4ccc(C)cc4[nH]3)Cc3nc4ccc(C)cc4[nH]3)[nH]c2c1`, the inhibition is -0.7% (inactive).
Under `CCCCN1CCC(n2c(=O)[nH]c3ccccc32)CC1` stands -1.6% (inactive); under `O=c1c(O)c(-c2ccc(O)c(O)c2)oc2cc(O)cc(O)c12`, 33.1% (active).
In the case of `O=C(O)CCC/C=C\C[C@@H]1[C@@H](/C=C/[C@H](O)C2Cc3ccccc3C2)[C@@H](F)C[C@@H]1O`, the inhibition is 7.1% (active).
`CC(C)(C)NCC(O)c1ccc(O)c(CO)c1` (configuration not stated): the inhibition is 5.3% (active).
As to `Oc1cc(O)cc(/C=C/c2ccc(O)c(O)c2)c1`, the inhibition is 44% (active).
Regarding `Cn1cnc([N+](=O)[O-])c1Sc1ncnc2nc[nH]c12`, the inhibition was 0.2% (active).
Take `Nc1c2c(nc3ccccc13)CCCC2O` (configuration not stated): the inhibition was -1% (inactive).
For the molecule `O[Si](CCCN1CCCCC1)(c1ccc(F)cc1)C1CCCCC1` (configuration not stated), the inhibition was -3.8% (inactive).
Regarding `CC[C@@H](CO)Nc1nc(NCc2ccccc2)c2ncn(C(C)C)c2n1`, the inhibition is 6.3% (active).
On to `NC1(C(=O)O)CCCCC1`, for which the inhibition is -3.9% (inactive).
Under `c1ccc(-c2ccccn2)nc1` stands 7.3% (active).
For `CC(C)C(=O)Nc1ccc([N+](=O)[O-])c(C(F)(F)F)c1`, the inhibition was 6.8% (active).
As to `CC(C)NC[C@H](O)COc1ccc(CC(N)=O)cc1`, the inhibition was 5.2% (active).
Under `CN1C2CCC1CC(OC(=O)c1c[nH]c3ccccc13)C2` (configuration not stated) stands 2.4% (active); under `CCOC(=O)c1ncn2c1CN(C)C(=O)c1cc(F)ccc1-2`, 0.3% (active); under `Cn1c(=O)[nH]c2ncn(C)c2c1=O`, 3% (active).
As to `CN1C(C(=O)Nc2ccccn2)=C(O)c2ccccc2S1(=O)=O`, the inhibition is -4.7% (inactive).
For the molecule `OC[C@H]1O[C@H](n2cnc3c(N[C@H]4CCC[C@@H]4O)ncnc32)[C@H](O)[C@@H]1O`, the inhibition is -1.9% (inactive).
For `CC(=O)C(C)=O` the value was 2.1% (active); for `O=C(O)C1=CCNCC1`, -1.6% (inactive); for `NC[C@H]1O[C@@H](n2cnc3c(N)ncnc32)[C@H](O)[C@@H]1O`, -4.6% (inactive).
As to `Cc1ccc(C(=O)Nc2ccc(S(=O)(=O)[O-])c3c2C(S(=O)(=O)[O-])=[C+]C(S(=O)(=O)O)=[C+]3)cc1NC(=O)c1cccc(NC(=O)Nc2cccc(C(=O)Nc3cc(C(=O)Nc4ccc(S(=O)(=O)[O-])c5c4C(S(=O)(=O)[O-])=[C+]C(S(=O)(=O)O)=[C+]5)ccc3C)c2)c1`, the inhibition was -5.3% (inactive).
For the molecule `N#CC(C#N)=C(N)/C(C#N)=C/c1ccc(O)cc1`, the inhibition was 11.6% (active).
As for `OC(CCN1CCCCC1)(c1ccccc1)C1CCCCC1` (configuration not stated), the inhibition was -2.5% (inactive).
In the case of `CCn1cc(C(=O)O)c(=O)c2cc(F)c(N3CCNC(C)C3)c(F)c21` (configuration not stated), the inhibition was -1.7% (inactive).
For `NC(=O)C(=O)O`, the inhibition was -8.6% (inactive).
As to `CN(C)CC[C@@H](c1ccc(Cl)cc1)c1ccccn1`, the inhibition is 0% (inactive).
Take `Cn1c(=O)c2[nH]c(C3CCCC3)nc2n(C)c1=O`: the inhibition was 3.9% (active).
In the case of `O=c1[nH]cc(F)c(=O)[nH]1`, the inhibition was 0.8% (active).
As for `NC[C@@H]1O[C@H](c2ccccc2)Cc2c1ccc(O)c2O`, the inhibition was 11% (active).
For `CCCCCCCCCC[Si](C)(C)CCC(=O)NC(Cc1ccc(C)cc1)c1ccccc1` (configuration not stated) the value was 0.6% (active).
Take `Cc1cc(C(C)(C)C)cc(C)c1CC1=NCCN1`: the inhibition was 3.9% (active).
Take `O=C(O)[C@H]1NCCC[C@H]1C(=O)O`: the inhibition is -0.4% (inactive).
Take `O=C1Cc2c([nH]c3ccc(Br)cc23)-c2ccccc2N1`: the inhibition is -0.3% (inactive).
As to `Nc1ncnc2c1ncn2C1CCCC1`, the inhibition was -9.6% (inactive).
Regarding `COc1cc2nc(N3CCN(C(=O)c4ccco4)CC3)nc(N)c2cc1OC`, the inhibition was -0.3% (inactive).
Turning to `NOCC(=O)O`, the inhibition is -7.4% (inactive).
For `O=C(c1ccc(F)cc1)C1CCN(CCn2c(=O)[nH]c3ccccc3c2=O)CC1` the value was 1.5% (active); for `COc1ccc([C@@H]2Sc3ccccc3N(CCN(C)C)C(=O)[C@@H]2OC(C)=O)cc1`, -0.6% (inactive); for `CCN(CC)CCNC(=O)c1ccc(NS(C)(=O)=O)cc1`, -0.3% (inactive).
For `OC[C@H]1O[C@@H](n2cnc3c(NC4CCCC4)ncnc32)C(O)[C@H]1O` (some centres not stated) the value was 0.7% (active); for `CCN(CC)C(=O)c1ccc(O)c(OC)c1`, 6.8% (active).
For `N#C/C(=C\c1ccc(O)c(O)c1)C(=O)NCCCc1ccccc1` the value was 21% (active); for `Oc1cc2c(cc1O)C(c1ccccc1)CNCC2` (configuration not stated), 5.7% (active).
As for `COc1ccc2c(c1)c(CC(=O)O)c(C)n2C(=O)c1ccccc1`, the inhibition is -3.5% (inactive).
In the case of `Clc1nccc2c1ccc1ccccc12`, the inhibition is -1.8% (inactive).
For `CC#C[C@]1(O)CC[C@H]2[C@@H]3CCC4=CC(=O)CCC4=C3[C@@H](c3ccc(N(C)C)cc3)C[C@@]21C` the value was 29.9% (active); for `CC(C)c1cccc(C(C)C)c1N1C(=O)c2ccc(O)cc2C1=O`, 0.3% (active); for `NS(=O)(=O)c1cc2c(cc1Cl)NCNS2(=O)=O`, -0.5% (inactive).
In the case of `CCCCCCCCCCC/C=C\C(C)(C)/C=C\CCCC(=O)O`, the inhibition is 9.1% (active).
For the molecule `O=C(O)C1CCNCC1`, the inhibition was -2.2% (inactive).
`CC(C)COCC(CN(Cc1ccccc1)c1ccccc1)N1CCCC1` (configuration not stated): the inhibition was 9.6% (active).
Under `O=C(O)/C=C/C(O)c1ccc(Cl)cc1` (configuration not stated) stands -2.6% (inactive); under `O=C(O)CC1CCCc2ccccc2C1O` (configuration not stated), -2.6% (inactive).
On to `O=Nc1ccc2oc(=O)ccc2c1`, for which the inhibition was 16.8% (active).
`NS(=O)(=O)C#Cc1ccccc1`: the inhibition was 0.5% (active).
On to `Nc1ncnc2c1nc(Sc1ccc(Cl)cc1)n2C1OC2COP(=O)(O)O[C@@H]2[C@@H]1O` (some centres not stated), for which the inhibition was 1.8% (active).
As for `CNc1cc(NS(=O)(=O)c2ccc(N)cc2)nc(NC)n1`, the inhibition is 3.7% (active).
For `CCCNC(=O)NS(=O)(=O)c1ccc(Cl)cc1`, the inhibition is 0.2% (active).
On to `COC(=O)c1c(C)[nH]c(C)c1C(=O)c1ccccc1Cc1ccccc1`, for which the inhibition is 1.9% (active).
In the case of `Cc1c(OCC(F)(F)F)ccnc1CS(=O)c1nc2ccccc2[nH]1` (configuration not stated), the inhibition is -0.2% (inactive).
For the molecule `C#CCN(C)Cc1ccccc1`, the inhibition was -0.7% (inactive).
As to `Fc1cccc(/C=N/N=C/c2cccc(F)c2)c1`, the inhibition was 1.9% (active).
Consider `CCN(CC)CCCC(C)Nc1c2ccc(Cl)cc2nc2ccc(OC)cc12` (configuration not stated), for which the inhibition was 0.7% (active).
For `COc1ccc2c(c1)c(CC(=O)O)c(C)n2Cc1ccc(Cl)cc1`, the inhibition was -5.1% (inactive).
On to `CN1CCC(=C2c3ccccc3CC(=O)c3sccc32)CC1`, for which the inhibition is 0.8% (active).
Take `NCC(O)c1ccc(O)c(O)c1` (configuration not stated): the inhibition is 7.1% (active).
Take `O=C(CCCN1CCC(O)(c2cccc(C(F)(F)F)c2)CC1)c1ccc(F)cc1`: the inhibition was -4.6% (inactive).
In the case of `Cc1cnc(NC(=O)C2=C(O)c3ccccc3S(=O)(=O)N2C)s1`, the inhibition is 5.4% (active).
Under `CCCCCCCCc1ccc(-c2ccc(C(=O)O)cc2)cc1` stands -5.7% (inactive); under `C=C(C)C1CC=C(C(=O)O)CC1` (configuration not stated), -1.3% (inactive).
As for `C[C@]12CC[C@@H]3c4ccc(O)cc4CC[C@H]3[C@@H]1CC[C@@H]2O`, the inhibition is 5.6% (active).
For `CSc1ccc2c(c1)C(N1CCN(C)CC1)Cc1ccccc1S2` (configuration not stated) the value was -0.9% (inactive).
On to `Nc1ccc(-c2ccc3ccccc3n2)cc1`, for which the inhibition was 14.6% (active).
On to `CC(C)NCC(O)COc1cccc2ccccc12` (configuration not stated), for which the inhibition is -1.6% (inactive).
Turning to `CC1(C)CCC(NC(=O)[C@@H](N)CCC(=O)O)CC1`, the inhibition was -1.9% (inactive).
Under `O=C(O)C1=CC(=C(c2ccc(O)c(C(=O)O)c2)c2ccc(O)c(C(=O)O)c2)C=CC1=O` stands 17.4% (active).
Take `COc1ccc(/C=C2\COc3ccc(C)cc3C2=O)cc1O`: the inhibition was -1.7% (inactive).
Consider `O=C(c1ccc2c(c1)OCCO2)N1CCCCC1`, for which the inhibition was 4.8% (active).
Turning to `CCCCCCCCCCCCCCCCCCOC[C@H](COP(=O)([O-])OCC[N+](C)(C)C)OC`, the inhibition was 3.3% (active).

The inhibition is the relative decrease from the control value, in per cent.
